Data: the supplement of paper PMC11732987, “Enantioselective OTUD7B fragment discovery through chemoproteomics screening and high-throughput optimisation” (Communications Chemistry, 2025)

Key:
Test in all cases: log2 ratio of Biotin-Ahx-Ub-VS probe labelling (fragment/DMSO); higher = less target engagement (more negative = stronger competition), active = hit call of the paper (q ≤ 0.05, log2 ratio ≤ -1)
Settings in all cases: compound concentration: 200 uM; treatment time: 3 h
[1] = molecular target: T1, USP19 (UniProt O94966)
T1 sequence (whole entry): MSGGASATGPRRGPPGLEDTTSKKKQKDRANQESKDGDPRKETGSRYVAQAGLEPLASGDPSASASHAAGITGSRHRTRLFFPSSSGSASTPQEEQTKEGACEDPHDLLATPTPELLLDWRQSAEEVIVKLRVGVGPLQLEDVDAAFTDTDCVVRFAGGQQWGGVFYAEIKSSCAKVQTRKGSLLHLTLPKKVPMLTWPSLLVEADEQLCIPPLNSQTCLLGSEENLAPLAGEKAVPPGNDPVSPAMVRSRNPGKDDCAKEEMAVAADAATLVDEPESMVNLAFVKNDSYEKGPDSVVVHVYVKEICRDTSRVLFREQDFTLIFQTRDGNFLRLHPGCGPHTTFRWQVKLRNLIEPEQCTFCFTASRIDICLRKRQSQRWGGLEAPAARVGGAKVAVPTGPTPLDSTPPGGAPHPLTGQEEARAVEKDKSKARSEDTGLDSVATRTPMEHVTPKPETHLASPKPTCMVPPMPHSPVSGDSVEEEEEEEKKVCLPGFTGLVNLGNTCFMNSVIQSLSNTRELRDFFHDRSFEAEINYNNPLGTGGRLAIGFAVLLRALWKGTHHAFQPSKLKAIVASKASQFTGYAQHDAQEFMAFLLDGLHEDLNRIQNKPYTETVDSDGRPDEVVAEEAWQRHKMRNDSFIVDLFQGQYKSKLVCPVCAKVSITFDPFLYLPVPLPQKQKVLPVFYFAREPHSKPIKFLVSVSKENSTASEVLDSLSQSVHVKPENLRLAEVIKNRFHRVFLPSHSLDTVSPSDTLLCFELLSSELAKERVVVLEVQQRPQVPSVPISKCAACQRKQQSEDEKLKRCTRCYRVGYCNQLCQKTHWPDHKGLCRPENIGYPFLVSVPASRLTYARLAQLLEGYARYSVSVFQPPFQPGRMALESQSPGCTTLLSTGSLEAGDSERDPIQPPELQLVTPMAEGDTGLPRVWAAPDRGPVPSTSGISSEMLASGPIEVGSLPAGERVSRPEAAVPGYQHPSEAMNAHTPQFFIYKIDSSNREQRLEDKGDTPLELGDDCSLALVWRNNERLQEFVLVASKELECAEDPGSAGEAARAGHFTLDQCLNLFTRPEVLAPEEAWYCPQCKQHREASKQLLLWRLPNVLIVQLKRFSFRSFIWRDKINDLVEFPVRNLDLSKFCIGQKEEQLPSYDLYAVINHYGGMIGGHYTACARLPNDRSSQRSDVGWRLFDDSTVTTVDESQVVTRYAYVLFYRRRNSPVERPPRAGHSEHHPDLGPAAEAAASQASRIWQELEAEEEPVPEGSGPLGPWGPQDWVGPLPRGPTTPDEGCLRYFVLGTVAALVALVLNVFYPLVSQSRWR
In short: (§1)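 HEK293T lysate, 495 µg per sample in Tris/CHAPS/IGEPAL buffer with protease inhibitors, was treated in triplicate with fragment at 200 µM or vehicle for 3 h and then with Biotin-Ahx-Ub-VS at 0.5 µM final for 1 h. Labelled DUBs were NeutrAvidin-enriched, digested with LysC and trypsin, and run by diaPASEF LC-MS/MS. Spectronaut label-free quantities were global-median-normalised, and values are average log2 fragment/vehicle ratios by unpaired t-test on proteins with ≥2 unique peptides.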

[2] = molecular target: USP24 (UniProt Q9UPU5)
In short: as §1

[3] = molecular target: T2, USP25 (UniProt Q9UHP3)
T2 sequence (whole entry): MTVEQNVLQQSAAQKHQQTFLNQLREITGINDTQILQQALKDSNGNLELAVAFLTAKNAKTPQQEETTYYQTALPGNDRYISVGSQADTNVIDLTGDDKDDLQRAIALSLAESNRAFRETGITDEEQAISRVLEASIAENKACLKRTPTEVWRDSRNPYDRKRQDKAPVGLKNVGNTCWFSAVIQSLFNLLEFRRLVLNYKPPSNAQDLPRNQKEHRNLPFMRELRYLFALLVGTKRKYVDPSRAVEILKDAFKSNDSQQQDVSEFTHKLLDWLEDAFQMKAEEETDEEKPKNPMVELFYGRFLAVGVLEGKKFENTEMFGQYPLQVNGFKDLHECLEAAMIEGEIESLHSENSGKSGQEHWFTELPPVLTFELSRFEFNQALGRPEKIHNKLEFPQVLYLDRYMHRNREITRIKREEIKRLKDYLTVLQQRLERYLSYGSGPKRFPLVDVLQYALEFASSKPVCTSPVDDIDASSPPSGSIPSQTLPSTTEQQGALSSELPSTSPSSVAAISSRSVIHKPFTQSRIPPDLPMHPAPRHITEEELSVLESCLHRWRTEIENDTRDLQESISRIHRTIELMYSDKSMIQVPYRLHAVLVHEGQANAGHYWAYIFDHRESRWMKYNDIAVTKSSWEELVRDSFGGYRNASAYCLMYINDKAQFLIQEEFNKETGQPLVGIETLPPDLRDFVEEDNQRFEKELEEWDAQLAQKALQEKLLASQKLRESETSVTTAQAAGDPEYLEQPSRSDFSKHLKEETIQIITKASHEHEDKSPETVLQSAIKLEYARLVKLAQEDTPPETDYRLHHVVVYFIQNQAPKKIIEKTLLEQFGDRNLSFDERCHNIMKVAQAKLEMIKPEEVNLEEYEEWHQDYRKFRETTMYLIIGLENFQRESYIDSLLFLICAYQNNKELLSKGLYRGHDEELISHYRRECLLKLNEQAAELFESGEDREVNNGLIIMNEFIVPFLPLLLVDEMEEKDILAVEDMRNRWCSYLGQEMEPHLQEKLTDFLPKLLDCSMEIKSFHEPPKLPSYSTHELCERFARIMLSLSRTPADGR
In short: as §1

[4] = molecular target: T3, USP28 (UniProt Q96RU2)
T3 sequence (whole entry): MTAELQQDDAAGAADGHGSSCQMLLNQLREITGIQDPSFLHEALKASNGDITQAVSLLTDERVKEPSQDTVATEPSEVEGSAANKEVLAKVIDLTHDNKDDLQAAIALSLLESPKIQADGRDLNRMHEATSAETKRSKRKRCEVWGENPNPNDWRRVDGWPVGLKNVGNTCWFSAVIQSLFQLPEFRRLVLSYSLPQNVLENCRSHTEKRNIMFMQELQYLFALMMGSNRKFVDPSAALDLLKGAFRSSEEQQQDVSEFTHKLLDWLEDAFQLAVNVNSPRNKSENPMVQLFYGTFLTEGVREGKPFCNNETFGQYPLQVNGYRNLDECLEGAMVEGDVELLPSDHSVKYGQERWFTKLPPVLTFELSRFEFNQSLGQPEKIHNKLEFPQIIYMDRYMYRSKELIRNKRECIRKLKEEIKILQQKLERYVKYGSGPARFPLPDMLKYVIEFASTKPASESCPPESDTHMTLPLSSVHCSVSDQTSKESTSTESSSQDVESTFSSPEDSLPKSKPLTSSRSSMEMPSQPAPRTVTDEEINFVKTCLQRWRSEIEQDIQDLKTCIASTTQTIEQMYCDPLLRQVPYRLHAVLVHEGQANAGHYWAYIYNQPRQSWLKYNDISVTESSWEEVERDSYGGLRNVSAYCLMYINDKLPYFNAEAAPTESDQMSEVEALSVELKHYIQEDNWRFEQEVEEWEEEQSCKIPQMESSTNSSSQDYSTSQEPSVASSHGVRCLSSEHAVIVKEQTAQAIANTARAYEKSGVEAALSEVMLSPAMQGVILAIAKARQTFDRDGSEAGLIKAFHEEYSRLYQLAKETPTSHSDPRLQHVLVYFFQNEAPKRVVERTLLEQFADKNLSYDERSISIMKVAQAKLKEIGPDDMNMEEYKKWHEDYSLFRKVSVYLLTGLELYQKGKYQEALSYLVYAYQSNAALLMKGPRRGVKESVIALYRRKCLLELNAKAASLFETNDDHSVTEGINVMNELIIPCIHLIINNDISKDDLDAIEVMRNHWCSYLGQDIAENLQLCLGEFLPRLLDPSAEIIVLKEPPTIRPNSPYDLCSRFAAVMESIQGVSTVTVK
In short: as §1

Measured: log2 ratio of Biotin-Ahx-Ub-VS probe labelling

Chain of USP24 (Q9UPU5 whole entry): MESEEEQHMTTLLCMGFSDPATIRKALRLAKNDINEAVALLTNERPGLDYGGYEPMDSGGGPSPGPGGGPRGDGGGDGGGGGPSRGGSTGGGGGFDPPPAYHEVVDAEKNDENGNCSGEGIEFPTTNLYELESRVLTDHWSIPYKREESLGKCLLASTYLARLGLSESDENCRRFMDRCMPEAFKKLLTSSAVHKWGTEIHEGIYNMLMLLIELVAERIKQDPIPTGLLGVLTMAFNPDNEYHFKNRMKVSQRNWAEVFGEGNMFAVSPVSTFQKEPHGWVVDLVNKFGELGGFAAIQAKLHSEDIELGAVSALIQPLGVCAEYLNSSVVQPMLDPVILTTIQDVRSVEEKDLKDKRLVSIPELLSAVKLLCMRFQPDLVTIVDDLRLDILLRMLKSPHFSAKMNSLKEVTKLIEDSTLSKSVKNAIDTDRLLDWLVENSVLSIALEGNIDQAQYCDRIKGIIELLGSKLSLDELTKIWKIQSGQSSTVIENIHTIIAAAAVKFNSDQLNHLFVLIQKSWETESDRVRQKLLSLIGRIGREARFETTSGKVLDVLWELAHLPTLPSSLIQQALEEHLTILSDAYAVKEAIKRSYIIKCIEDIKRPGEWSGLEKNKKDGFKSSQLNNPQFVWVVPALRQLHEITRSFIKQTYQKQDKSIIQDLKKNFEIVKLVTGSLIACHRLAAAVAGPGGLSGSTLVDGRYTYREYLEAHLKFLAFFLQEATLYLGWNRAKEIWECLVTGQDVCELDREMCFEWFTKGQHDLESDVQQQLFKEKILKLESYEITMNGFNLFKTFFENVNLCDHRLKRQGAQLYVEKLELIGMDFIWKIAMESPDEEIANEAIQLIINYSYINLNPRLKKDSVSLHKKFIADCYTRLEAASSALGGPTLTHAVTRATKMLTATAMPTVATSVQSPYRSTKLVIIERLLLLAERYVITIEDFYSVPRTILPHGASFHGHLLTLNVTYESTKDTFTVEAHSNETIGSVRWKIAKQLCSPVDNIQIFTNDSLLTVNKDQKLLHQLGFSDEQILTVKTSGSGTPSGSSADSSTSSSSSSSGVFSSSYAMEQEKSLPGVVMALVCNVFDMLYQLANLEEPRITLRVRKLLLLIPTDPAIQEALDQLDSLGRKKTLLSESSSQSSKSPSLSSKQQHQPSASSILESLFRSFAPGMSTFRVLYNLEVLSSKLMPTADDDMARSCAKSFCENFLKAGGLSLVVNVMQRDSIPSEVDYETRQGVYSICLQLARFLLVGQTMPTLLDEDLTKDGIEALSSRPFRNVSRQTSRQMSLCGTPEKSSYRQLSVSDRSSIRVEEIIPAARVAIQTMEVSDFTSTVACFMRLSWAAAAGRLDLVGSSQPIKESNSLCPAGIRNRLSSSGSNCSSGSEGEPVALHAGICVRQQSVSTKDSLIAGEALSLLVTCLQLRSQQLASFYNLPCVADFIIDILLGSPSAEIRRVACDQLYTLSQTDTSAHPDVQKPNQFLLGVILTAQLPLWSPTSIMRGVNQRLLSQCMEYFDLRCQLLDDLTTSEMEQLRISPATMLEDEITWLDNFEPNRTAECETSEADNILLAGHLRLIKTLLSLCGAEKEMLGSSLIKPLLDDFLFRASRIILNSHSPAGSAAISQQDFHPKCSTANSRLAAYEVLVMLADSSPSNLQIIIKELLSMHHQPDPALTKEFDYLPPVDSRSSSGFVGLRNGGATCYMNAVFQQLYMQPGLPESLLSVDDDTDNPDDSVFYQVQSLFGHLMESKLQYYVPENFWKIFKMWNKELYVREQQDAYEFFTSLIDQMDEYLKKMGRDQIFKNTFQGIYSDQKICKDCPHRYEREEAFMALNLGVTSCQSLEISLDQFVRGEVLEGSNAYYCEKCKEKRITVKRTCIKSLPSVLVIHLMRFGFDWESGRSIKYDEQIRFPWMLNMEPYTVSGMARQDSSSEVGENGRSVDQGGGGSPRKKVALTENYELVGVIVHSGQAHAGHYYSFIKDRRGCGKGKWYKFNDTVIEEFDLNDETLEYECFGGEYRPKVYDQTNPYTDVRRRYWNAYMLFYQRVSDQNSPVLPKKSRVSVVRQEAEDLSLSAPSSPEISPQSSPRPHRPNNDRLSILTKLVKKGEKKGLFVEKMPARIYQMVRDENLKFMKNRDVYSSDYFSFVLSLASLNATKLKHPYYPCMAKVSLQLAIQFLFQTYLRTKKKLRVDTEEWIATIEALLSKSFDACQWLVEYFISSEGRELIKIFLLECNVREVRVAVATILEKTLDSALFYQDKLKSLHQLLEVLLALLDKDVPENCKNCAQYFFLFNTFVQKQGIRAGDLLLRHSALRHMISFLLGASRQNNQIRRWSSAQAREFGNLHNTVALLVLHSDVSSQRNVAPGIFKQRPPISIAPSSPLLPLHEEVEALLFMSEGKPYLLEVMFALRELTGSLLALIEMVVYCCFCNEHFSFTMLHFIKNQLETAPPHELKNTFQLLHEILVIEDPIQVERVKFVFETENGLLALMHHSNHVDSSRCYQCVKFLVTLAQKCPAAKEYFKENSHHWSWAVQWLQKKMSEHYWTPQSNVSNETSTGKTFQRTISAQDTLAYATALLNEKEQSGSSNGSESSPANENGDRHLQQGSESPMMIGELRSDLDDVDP

Cc1cc(C(=O)NC2CCN(C(=O)CCl)CC2)no1
inactive: [1] -0.0463 | [2] -0.225 | [3] -0.417 | [4] -0.353
